Experimental data: PubChem BioAssay
The source made the active and inactive calls. Unless noted, the rule behind the calls is not given here.

Assays:
[1] = A549 cell viability effects, profiling panel, calcein-AM fluorescence, 48 h, basal (AID 1162); conditions: higher = more signal; note: test concentration not given here
[2] = adipocyte viability effects, profiling panel, cell-based, 3T3-L1 adipocytes, calcein-AM fluorescence, 48 h, basal (AID 1163); conditions: 3T3-L1 adipocytes viability, higher = more signal; note: test concentration not given here
[3] = HepG2 cell viability effects, profiling panel, calcein-AM fluorescence, 48 h, basal (AID 1164); conditions: higher = more signal; note: test concentration not given here
[4] = MM1S cell viability effects, profiling panel, calcein-AM fluorescence, 48 h, basal (AID 1165); conditions: higher = more signal;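 note: viability of MM1S multiple myeloma cells under basal unstimulated conditions; test concentration not given here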
[5] = basal RPMI8226 viability, no added stimulus, profiling panel, cell-based, calcein-AM fluorescence, 48 h, PK04 Diversity Set (AID 1166); conditions: RPMI8226 myeloma viability, higher = more signal;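 note: cells grown under basal conditions without added stimulus; test concentration not given here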
[6] = basal HepG2 mitochondrial membrane potential changes, profiling panel, cell-based, JC-1 fluorescence, 24 h, 100 nL compound (AID 1167); conditions: higher = more signal; note: test concentration not given here
[7] = basal 3T3-L1 adipocyte mitochondrial potential changes, profiling panel, cell-based, JC-1 fluorescence, 3T3-L1 adipocytes, 24 h, 100 nL compound (AID 1168); conditions: JC-1 mitochondrial fluorescence, higher = more signal, called active from +8 up or from −8 down; note: test concentration not given here
[8] = basal RPMI8226 mitochondrial membrane potential changes, profiling panel, cell-based, JC-1 fluorescence, 24 h, 100 nL compound (AID 1169); conditions: RPMI8226 myeloma, JC-1 mitochondrial potential fluorescence, higher = more signal; note: test concentration not given here
[9] = basal MM1S mitochondrial membrane potential changes, profiling panel, cell-based, JC-1 fluorescence, 24 h, 100 nL compound (AID 1170); conditions: higher = more signal; note: test concentration not given here
[10] = A549 lung cancer cell viability effects, profiling panel, resazurin fluorescence, 24 h, PK04 Diversity Set (AID 1171); conditions: higher = more signal, called active from +8 up or from −8 down; note: test concentration not given here
[11] = HepG2 liver cancer cell viability effects, profiling panel, resazurin fluorescence, 24 h, PK04 Diversity Set (AID 1172); conditions: higher = more signal; note: test concentration not given here
[12] = basal S. cerevisiae growth modulation, no modifier, primary screen, OD600, strain BY4716, 24 h, basal condition (AID 1173); conditions: OD600, 24 h, higher = more signal, called active from +8 up or from −8 down
[13] = MM1S myeloma cell viability, profiling panel, resazurin fluorescence, basal, 24 h, PK04 Diversity Set (AID 1174); conditions: higher = more signal, called active from +8 up or from −8 down;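 note: MM1S multiple myeloma cell line; test concentration not given here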
[14] = target: Dihydroorotate dehydrogenase (quinone), mitochondrial (Plasmodium falciparum (isolate 3D7)) (UniProt Q08210); experiment: PfDHODH enzyme inhibitors, primary screen, biochemical, C-terminal His tag, absorbance 600 nm (AID 1175); conditions: DCIP absorbance 600 nm, higher = more signal, called active from +8 up or from −8 down;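 note: recombinant parasite enzyme with a five histidine tag at its C terminus; test concentration not given here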
Sequence of Dihydroorotate dehydrogenase (quinone), mitochondrial (Plasmodium falciparum (isolate 3D7)) (Q08210 whole entry, looked up): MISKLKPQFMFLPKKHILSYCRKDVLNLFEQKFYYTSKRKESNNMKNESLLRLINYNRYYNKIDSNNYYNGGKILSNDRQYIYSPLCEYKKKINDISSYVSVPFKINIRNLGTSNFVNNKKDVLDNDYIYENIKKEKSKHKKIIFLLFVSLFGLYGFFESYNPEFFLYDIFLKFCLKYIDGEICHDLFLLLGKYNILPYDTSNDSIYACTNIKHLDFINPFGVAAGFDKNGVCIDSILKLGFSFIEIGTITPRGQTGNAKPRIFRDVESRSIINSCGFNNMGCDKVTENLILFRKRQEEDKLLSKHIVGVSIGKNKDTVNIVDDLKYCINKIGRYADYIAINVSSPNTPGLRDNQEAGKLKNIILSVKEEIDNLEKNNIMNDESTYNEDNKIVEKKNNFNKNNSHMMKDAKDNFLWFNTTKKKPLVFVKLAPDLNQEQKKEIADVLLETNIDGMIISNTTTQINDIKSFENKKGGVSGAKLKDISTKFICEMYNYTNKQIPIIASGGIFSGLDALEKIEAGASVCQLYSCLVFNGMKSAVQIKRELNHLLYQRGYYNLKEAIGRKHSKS

[15] = P. aeruginosa biofilm formation inhibitors, primary screen, strain PAO1, LB-PBS medium, absorbance 600 nm (AID 1176); note: test concentration not given here; conditions: P. aeruginosa PAO1 growth/biofilm, A600, 12 h; higher = more signal
[16] = S. cerevisiae RM11-1a growth modifiers, primary screen, strain RM11-1a, OD600, basal, 24 h (AID 1177); conditions: OD600, 24 h, higher = more signal, called active from +8 up or from −8 down;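 note: cultures grown under basal conditions with no added stressor; test concentration not given here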
[17] = E. coli acrAB mutant growth effects, primary screen, E. coli filamentation inducers, strain DRC39, OD650, 24 h (AID 1178); conditions: higher = more signal, called active from +8 up or from −8 down;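 note: growth measured as culture turbidity by optical density at 650 nm; test concentration not given here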
[18] = E. coli acrAB mutant growth effects, primary screen, E. coli filamentation inducers, strain DRC39, OD650, 48 h (AID 1179);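 note: screen aims at cell division blockers that make cells filament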; conditions: E. coli DRC39 delta-acrAB growth, higher = more signal, called active from +8 up or from −8 down
[19] = RPMI8226 myeloma cell viability, profiling panel, resazurin fluorescence, basal, 24 h, PK04 Diversity Set (AID 1180); conditions: higher = more signal;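 note: RPMI8826 multiple myeloma cell line at 5000 cells per well; test concentration not given here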
[20] = target: E3 ubiquitin-protein ligase XIAP (Homo sapiens) (UniProt P98170); experiment: XIAP binders, primary screen, biophysical, small-molecule microarray, fluorescence 635 nm (AID 1181); conditions: small-molecule microarray binding, higher = more signal;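 note: score merges 667 nm emission and signal to noise over triplicate slides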
Sequence of E3 ubiquitin-protein ligase XIAP (Homo sapiens) (P98170 whole entry, looked up): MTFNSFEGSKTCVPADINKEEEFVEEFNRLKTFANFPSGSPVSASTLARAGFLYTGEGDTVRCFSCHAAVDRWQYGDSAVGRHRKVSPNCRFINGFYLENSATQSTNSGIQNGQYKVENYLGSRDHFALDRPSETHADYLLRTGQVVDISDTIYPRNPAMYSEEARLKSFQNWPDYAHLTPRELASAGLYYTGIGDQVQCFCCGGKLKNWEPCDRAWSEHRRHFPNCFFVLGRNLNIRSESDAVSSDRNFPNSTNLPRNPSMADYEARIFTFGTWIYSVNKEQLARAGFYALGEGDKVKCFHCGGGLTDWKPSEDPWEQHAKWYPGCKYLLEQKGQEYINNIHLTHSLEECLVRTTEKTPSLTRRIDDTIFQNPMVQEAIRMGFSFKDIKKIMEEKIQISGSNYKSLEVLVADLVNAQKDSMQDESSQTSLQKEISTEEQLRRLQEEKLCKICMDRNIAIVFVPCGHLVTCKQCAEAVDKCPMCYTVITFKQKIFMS

Structure (SMILES)	z-score [1]	z-score [2]	z-score [3]	z-score [4]	z-score [5]	z-score [6]	z-score [7]	z-score [8]	z-score [9]	z-score [10]	z-score [11]	z-score [12]	z-score [13]	composite z-score [14]	z-score [15]	z-score [16]	z-score [17]	z-score [18]	z-score [19]	composite z-score [20]
COC(=O)c1c(CC[C@@H](CO)NC(=O)N[C@@H](Cc2ccccc2)Cn2cc(C3(O)CCCCC3)nn2)oc(C(C)=O)c1C(=O)OC	0.548	2.01	-0.889	0.513	-1.69	0.384	0.349 (inactive)	-0.614	-0.403	0.215 (inactive)	-0.172	-3.95 (inactive)	1.37 (inactive)	-4.08 (inactive)	-0.452 (inactive)	-2.6 (inactive)	1.05 (inactive)	0.874 (inactive)	0.428	0.0762
CC(C)CNC(=O)[C@@]1(c2ccc([N+](=O)[O-])cc2)CC(=O)N(CC23CC4CC(CC(C4)C2)C3)[C@@H]1c1ccc(CO)cc1I	-0.394	0.604	-3.4	-3.83	-4.32	1.47	-0.744 (inactive)	-0.948	-0.674	-2.77 (inactive)	-2.55	0.431 (inactive)	-2.77 (inactive)	0.989 (inactive)	1.9 (inactive)	1.69 (inactive)	-0.507 (inactive)	-0.91 (inactive)	-3.94	-0.144
CC(C)N1C(=O)c2ccccc2[C@@H](C(=O)NCCCN(C)C)[C@@H]1c1ccc(CO)cc1	0.177	1.46	0.0397	0.551	-0.981	1.09	-0.205 (inactive)	0.75	0.499	-0.565 (inactive)	-0.456	-0.725 (inactive)	-0.0365 (inactive)	0.465 (inactive)	-0.273 (inactive)	0.625 (inactive)	-0.315 (inactive)	-0.621 (inactive)	0.764	0.013
CC(C)C(=C=CC[C@H](O)c1cccc(OCCO)c1)C[C@H](O)COCc1ccccc1	-0.0353	-0.27	-0.0485	0.0675	-0.524	-0.42	-0.711 (inactive)	0.259	-0.615	1.25 (inactive)	0.685	-0.535 (inactive)	0.0454 (inactive)	-1.25 (inactive)	0.449 (inactive)	0.194 (inactive)	0.339 (inactive)	0.262 (inactive)	0.163	-0.113
COCCOC(=O)N1C(=O)[C@@]2(c3cc(C#CCC(C(=O)OC)C(=O)OC)ccc31)[C@H](c1ccc(O)cc1)N1[C@H](c3ccccc3)[C@H](c3ccccc3)OC(=O)[C@H]1[C@@H]2C(N)=O	-0.78	0.618	-0.568	-2.89	-3.48	-1.63	-0.791 (inactive)	-0.799	0.0557	-0.195 (inactive)	-0.2	-0.235 (inactive)	-0.0347 (inactive)	-0.181 (inactive)	1.28 (inactive)	0.332 (inactive)	-0.319 (inactive)	-0.586 (inactive)	-0.777	0.098
CC(=O)Nc1cc(Br)ccc1C(=O)O	0.665	0.747	0.332	-0.906	-0.178	-0.598	-0.672 (inactive)	-0.685	1.05	-0.243 (inactive)	-0.128	0.311 (inactive)	0.161 (inactive)	-0.398 (inactive)	-0.103 (inactive)	-0.129 (inactive)	-0.141 (inactive)	-0.535 (inactive)	0.357	-0.239
COCCOC(=O)N1C(=O)[C@@]2(c3cc(C#CC4=CCCCC4)ccc31)[C@H](C(=O)N1CCc3cc(OC)c(OC)cc3C1)[C@H]1C(=O)O[C@H](c3ccccc3)[C@H](c3ccccc3)N1[C@@H]2c1ccccc1OCCO	0.145	0.299	0.274	-1.37	-1.06	0.0701	2.17 (inactive)	-0.701	-0.72	0.267 (inactive)	-0.437	1.11 (inactive)	0.224 (inactive)	-0.0424 (inactive)	2.41 (inactive)	1.78 (inactive)	-0.649 (inactive)	0.418 (inactive)	-0.135	0.0039
O=c1oc(-c2ccccc2)nc2cc(Br)ccc12	-0.423	0.111	0.659	-1.99	-0.633	-0.773	0.67 (inactive)	-0.0586	0.873	-0.141 (inactive)	-0.284	-2.41 (inactive)	0.0202 (inactive)	0.336 (inactive)	0.0493 (inactive)	1.6 (inactive)	-0.117 (inactive)	-0.39 (inactive)	-0.194	0.208
